The values that follow come from PubChem BioAssay AID687014 (The Scripps Research Institute Molecular Screening Center, 2013).

Molecules are shown by their SMILES. The campaign covered roughly 370,000 compounds. About 6,800 (1.8%) were called active. This is one part of a sample in which actives are shown more often than they occur.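 The calls were made as follows: active = activation above a cutoff set at the mean of all screened compounds plus 3 SD (cut at about 10% in these data); inactive = the rest.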

In this test the test system is Nuclear hormone receptor DAF-12 (Heterodera glycines), GAL4 fusion. The experiment in a line: hgDAF-12 GAL4 fusion reporter activation – cell-based, luminescence, HEK293, UAS-luciferase, primary screen (AID 687014).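 Also: 0% = DMSO wells and 100% = sodium butyrate wells.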 The settings on record: HEK293 GAL4-hgDAF12 UAS-luciferase reporter, agonist luminescence; at 6.8 µM; stronger effect = higher value; normalized to butyrate control. Background: Reporter assays use an easily measured gene product as a stand-in for the process of interest.
Consider `O=c1cc(-c2ccccc2)[nH]c2cc(F)ccc12`, for which the activation was -0.32% (inactive). For `COc1ccccc1CCn1cnc(-c2ccccc2)c1C(C)C`, the activation is -2.29% (inactive). On to `C[C@@H]1CN([C@@H](C)CO)C(=O)c2c(c3ccccc3n2C)-c2ccccc2CO[C@H]1CN(C)C(=O)C1CC1`, for which the activation was 0.34% (inactive). The result for `O=C(O)c1ccccc1CSc1nc2ccccc2s1` reads 10.6% (active). Consider `CCCCCCCCNS(=O)(=O)/C=C/c1cc(C)ccc1CNC(=O)OC(C)(C)C`, for which the activation was 0.08% (inactive).

With `Nc1ncnc2c1ncn2[C@@H]1O[C@H](C(=O)N2CCSC2)[C@@H](O)[C@H]1O`, the activation was -0.23% (inactive). The result for `Cc1ccc(NC(=O)CC2C(=O)N(Cc3ccccc3)C(=S)N2NC(=O)c2cccc(F)c2)c(C)c1` (configuration not stated) reads -3.58% (inactive); that for `Cc1nn(-c2ccccc2)c2[nH]c(C(F)(F)F)cc(=O)c12`, 0.5% (inactive); that for `CC(OC(=O)Cc1ccc(F)cc1)C(=O)N1CCc2ccccc21` (configuration not stated), 0.83% (inactive).

With `C=CCN1C(=O)[C@@H](CC(=O)NCCCCc2ccccc2)[C@]2(C(=O)OCC)CCCCC/C=C/12`, the activation is 2.01% (inactive). Take `CC(C)c1ccc(Nc2nnc(SCC(=O)c3nnc(-c4ccccc4)o3)s2)cc1`: the activation is 17.7% (active).

As for `Cc1cccc(N2CCN(C(=O)c3cccc(N4C(=O)C5C6C=CC(C6)C5C4=O)c3)CC2)c1C` (configuration not stated), the activation is -1.08% (inactive). Turning to `CCOC(=O)c1cc(-c2ccc(Cl)s2)nc2c1c(C)nn2C`, the activation is -0.72% (inactive). Take `CCCCCCCCN1C(=O)[C@@H](CC(=O)NCc2ccccc2)C[C@@]2(C(=O)OC)C1=C[C@H](C(C)(C)C)O[C@@H]2C`: the activation was -1.53% (inactive). `CC(C)[C@@H](C)/C=C/[C@@H](C)[C@H]1CC[C@@H]2[C@]1(C)CCC1[C@]23C=C[C@]2(C[C@@H](O)CC[C@]12C)N(c1ccc([N+](=O)[O-])cn1)O3` (some centres not stated): the activation is 0.26% (inactive). The result for `CNCC(O)CN1CCN(c2ccccc2OC)CC1` (configuration not stated) reads -4.94% (inactive). The result for `c1coc(CCNc2ncnc3ccc(-c4ccc5c(c4)OCO5)cc23)c1` reads -2.33% (inactive); that for `Cc1cccc(Nc2nc(-c3ccccc3)cs2)n1`, 18.8% (active). The result for `Cc1ccc2c(c1)N(CC(=O)NCCc1ccc(Cl)cc1)C(=O)c1cccnc1O2` reads 0.09% (inactive); that for `CC(CCN1CCC(C(O)(c2ccccc2)c2ccccc2)CC1)Oc1ccc(Cl)cc1` (configuration not stated), -0.38% (inactive).

As for `O=C(OCC(=O)N1CCOCC1)c1ccc2ccccc2c1`, the activation was 4.48% (inactive). For the molecule `COc1ccc(C(=O)Nc2ccc(F)cc2F)cc1`, the activation is 10.5% (active). The result for `COC(=O)[C@]12C[C@H](CC(=O)N3CCOCC3)C(=O)N(Cc3ccc(Cl)cc3Cl)C1=C[C@H](C(C)C)O[C@@H]2C1CC1` reads -3.62% (inactive); that for `COC(=O)[C@]12C[C@H](CC(=O)N3CCN(C(=O)C4CC4)CC3)C(=O)N(CCC3=CCCCC3)C1=C[C@H](C(C)C)O[C@@H]2C1CC1`, 1.54% (inactive). For `CN1CCN(S(=O)(=O)c2ccc(NC(=O)c3ccco3)cc2)CC1`, the activation is 3.6% (inactive).

As to `CN(CCc1ccccc1)c1ccc([N+](=O)[O-])cn1`, the activation is 2.43% (inactive). For the molecule `Brc1ccc(/C=N/N2CCN(C3c4ccccc4-c4ccccc43)CC2)s1`, the activation is 0.61% (inactive).
